Calls of active or inactive are those of the source.
How the values were obtained:
[1] = binders of probe aFSTL3 on microarray, primary screen, stem cell growth factor project, biochemical, small-molecule microarray, fluorescence 635/667 (AID 1064); settings: higher = more signal;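 also: measures binding of the biotinylated anti-FSTL3 antibody to printed compounds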
[2] = binders from COS7 lysate, DM2A8 probe, primary screen, torsin A project, cell lysate, small-molecule microarray, fluorescence 635/667 (AID 1065); settings: higher = more signal, COS7 lysate expressing mutant human TOR1A
[3] = binders of probe aFGF2 on microarray, primary screen, stem cell growth factor project, biochemical, small-molecule microarray, fluorescence 635/667 (AID 1067); settings: higher = more signal;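 also: measures binding of biotinylated aFGF2 protein to printed compounds on slides; z-score merges feature fluorescence and signal-to-noise across triplicate slides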
[4] = binders of probe aFGF10 on microarray, primary screen, stem cell growth factor project, biochemical, small-molecule microarray, fluorescence 635/667 (AID 1071); settings: higher = more signal;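 also: score merges 667 nm spot intensity and signal to noise from triplicate slides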
[5] = biological target: Neurogenic locus notch homolog protein 2 (Homo sapiens) (UniProt Q04721); assay: Notch2 binders on small-molecule microarrays, primary screen, biochemical, small-molecule microarray, 635 nm fluorescence, stem cell growth factors (AID 1073); settings: Notch2 binding, higher = more signal
Sequence of Neurogenic locus notch homolog protein 2 (Homo sapiens) (Q04721 whole entry, looked up, canonical isoform): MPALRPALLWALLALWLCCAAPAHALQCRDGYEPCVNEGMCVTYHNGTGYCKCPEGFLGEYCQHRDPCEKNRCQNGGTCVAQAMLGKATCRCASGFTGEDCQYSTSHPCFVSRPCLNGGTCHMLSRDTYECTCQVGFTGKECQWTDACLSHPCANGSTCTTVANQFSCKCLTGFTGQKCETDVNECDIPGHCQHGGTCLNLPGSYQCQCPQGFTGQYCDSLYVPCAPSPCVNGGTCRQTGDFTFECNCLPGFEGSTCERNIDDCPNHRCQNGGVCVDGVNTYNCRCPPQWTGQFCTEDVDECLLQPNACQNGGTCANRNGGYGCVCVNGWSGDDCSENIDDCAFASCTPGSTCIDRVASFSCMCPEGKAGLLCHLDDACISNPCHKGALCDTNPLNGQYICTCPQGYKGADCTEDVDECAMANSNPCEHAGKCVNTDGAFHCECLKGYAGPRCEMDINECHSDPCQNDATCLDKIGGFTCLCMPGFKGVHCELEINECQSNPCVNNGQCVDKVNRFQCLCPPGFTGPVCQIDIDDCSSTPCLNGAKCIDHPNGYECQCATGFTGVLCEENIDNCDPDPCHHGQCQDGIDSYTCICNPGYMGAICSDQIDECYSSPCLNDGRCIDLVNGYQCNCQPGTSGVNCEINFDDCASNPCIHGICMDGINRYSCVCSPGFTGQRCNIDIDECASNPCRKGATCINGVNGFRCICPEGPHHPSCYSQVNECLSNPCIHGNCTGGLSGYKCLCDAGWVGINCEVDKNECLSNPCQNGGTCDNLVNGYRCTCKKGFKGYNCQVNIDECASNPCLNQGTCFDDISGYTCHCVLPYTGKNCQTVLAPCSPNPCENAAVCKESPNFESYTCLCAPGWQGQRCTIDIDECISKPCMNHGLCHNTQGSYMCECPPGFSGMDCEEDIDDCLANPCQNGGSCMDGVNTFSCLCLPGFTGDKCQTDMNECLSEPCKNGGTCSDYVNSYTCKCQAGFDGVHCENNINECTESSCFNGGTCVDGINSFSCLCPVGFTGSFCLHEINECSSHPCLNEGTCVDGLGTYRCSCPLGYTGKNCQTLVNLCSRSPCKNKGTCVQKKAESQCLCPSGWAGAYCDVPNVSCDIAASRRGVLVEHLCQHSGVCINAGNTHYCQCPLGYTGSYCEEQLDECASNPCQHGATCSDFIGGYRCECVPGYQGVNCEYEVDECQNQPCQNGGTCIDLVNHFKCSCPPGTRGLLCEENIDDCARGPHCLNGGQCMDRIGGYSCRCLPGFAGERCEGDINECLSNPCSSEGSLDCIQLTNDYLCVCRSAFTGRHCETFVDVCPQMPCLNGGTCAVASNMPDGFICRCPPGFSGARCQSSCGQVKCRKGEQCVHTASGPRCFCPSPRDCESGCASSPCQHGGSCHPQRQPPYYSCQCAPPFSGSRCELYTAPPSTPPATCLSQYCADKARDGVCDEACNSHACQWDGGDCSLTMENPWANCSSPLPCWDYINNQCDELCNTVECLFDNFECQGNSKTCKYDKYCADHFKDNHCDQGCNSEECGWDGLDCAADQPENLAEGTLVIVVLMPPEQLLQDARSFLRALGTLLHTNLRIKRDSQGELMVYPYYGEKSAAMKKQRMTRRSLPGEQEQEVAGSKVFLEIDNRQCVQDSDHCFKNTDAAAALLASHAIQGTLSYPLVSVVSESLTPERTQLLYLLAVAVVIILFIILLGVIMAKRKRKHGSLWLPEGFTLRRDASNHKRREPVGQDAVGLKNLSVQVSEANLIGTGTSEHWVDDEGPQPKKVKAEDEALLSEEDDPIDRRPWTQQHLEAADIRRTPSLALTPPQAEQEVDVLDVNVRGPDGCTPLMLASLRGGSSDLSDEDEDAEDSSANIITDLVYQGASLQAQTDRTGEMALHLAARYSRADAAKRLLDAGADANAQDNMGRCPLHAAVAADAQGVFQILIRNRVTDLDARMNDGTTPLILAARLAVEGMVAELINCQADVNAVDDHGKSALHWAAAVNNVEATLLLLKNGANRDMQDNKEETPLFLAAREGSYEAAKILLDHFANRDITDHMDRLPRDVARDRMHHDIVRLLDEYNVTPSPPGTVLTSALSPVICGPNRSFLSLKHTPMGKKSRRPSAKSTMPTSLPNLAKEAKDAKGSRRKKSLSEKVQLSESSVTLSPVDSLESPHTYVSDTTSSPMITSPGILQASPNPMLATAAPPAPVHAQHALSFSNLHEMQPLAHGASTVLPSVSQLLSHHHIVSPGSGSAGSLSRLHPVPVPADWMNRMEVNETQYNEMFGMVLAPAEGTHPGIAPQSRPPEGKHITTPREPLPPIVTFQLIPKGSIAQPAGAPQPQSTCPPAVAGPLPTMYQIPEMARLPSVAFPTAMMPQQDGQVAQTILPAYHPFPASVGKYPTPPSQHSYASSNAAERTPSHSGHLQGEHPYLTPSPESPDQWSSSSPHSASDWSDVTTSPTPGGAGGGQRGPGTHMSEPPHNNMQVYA

[6] = biological target: Pro-neuregulin-1, membrane-bound isoform (Homo sapiens) (UniProt Q02297); assay: NRG1 binders on small-molecule microarrays, primary screen, psychiatric disease protein project, biochemical, small-molecule microarray, fluorescence 635/667 (AID 1075); settings: NRG1 binding, 635 nm fluorescence, higher = more signal;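 also: score combines 667 nm spot fluorescence with signal to noise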
Sequence of Pro-neuregulin-1, membrane-bound isoform (Homo sapiens) (Q02297 whole entry, looked up, the tested form may be a part, canonical isoform): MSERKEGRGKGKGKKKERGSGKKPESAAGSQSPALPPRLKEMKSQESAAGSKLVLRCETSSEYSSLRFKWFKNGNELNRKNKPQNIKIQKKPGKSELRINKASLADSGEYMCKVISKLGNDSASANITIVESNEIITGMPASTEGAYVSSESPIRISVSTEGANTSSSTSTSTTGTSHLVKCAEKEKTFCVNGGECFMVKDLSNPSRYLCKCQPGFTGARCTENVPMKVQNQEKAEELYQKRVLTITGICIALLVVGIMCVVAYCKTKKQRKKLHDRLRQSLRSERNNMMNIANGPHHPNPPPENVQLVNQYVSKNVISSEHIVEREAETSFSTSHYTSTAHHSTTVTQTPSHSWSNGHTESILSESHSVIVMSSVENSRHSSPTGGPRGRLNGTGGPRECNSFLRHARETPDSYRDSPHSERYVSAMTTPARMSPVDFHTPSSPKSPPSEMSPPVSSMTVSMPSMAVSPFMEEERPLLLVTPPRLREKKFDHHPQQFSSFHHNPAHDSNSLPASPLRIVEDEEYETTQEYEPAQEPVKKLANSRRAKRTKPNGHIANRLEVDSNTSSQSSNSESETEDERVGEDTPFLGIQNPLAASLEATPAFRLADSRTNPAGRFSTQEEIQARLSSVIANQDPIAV

[7] = test system: Neuregulin-1 EGF-like domain; assay: binders of neuregulin-1 EGF-like domain, primary screen, biochemical, small-molecule microarray, 635 nm fluorescence (AID 1081); settings: small-molecule microarray binding, higher = more signal;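 also: binding of the protein to compounds printed on small-molecule microarray slides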
[8] = FRG1 promoter luciferase signal modulators, primary screen, FRG1 inhibition for FSHD, cell-based, C2C12 myotubes, firefly/Renilla luciferase, luminescence (AID 1084); settings: higher = more signal, called active from +8 up or from −8 down
[9] = binders of probe aFST on microarray, primary screen, stem cell growth factor project, biochemical, small-molecule microarray, fluorescence 635/667 (AID 1086); settings: higher = more signal;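 also: score merges 667 nm fluorescence with signal-to-noise of each printed compound spot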
[10] = binders of probe aHhip on microarray, primary screen, stem cell growth factor project, biochemical, small-molecule microarray, fluorescence 635/667 (AID 1087); settings: higher = more signal;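 also: score merges spot fluorescence at 667nm with spot signal to noise ratio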

| SMILES | composite z-score [1] | composite z-score [2] | composite z-score [3] | composite z-score [4] | composite z-score [5] | composite z-score [6] | composite z-score [7] | z-score [8] | composite z-score [9] | composite z-score [10] |
| --- | --- | --- | --- | --- | --- | --- | --- | --- | --- | --- |
| CC(C)(C)OC(=O)CC[C@]1(C(=O)NCCN2CCOCC2)N=C(c2ccc(OCCCO)cc2)O[C@H]1c1ccccc1 | 0.445 | -1.1 | -0.0939 | -0.109 | -0.313 | 1.66 | 1.09 | 0.273 (inactive) | 0.285 | -0.0618 |
| COC(=O)[C@@]1(Cc2ccc(OC)cc2)[C@H]2c3cc(C(=O)N4CCCC4)n(CCc4cc5ccccc5[nH]4)c3C[C@H]2CN1C(=O)c1ccccc1 | 0.649 | 0.115 | 0.194 | 0.614 | 1.36 | 1.9 | 1.1 | 0.562 (inactive) | 1.71 | 0.363 |
| COCCCNC(=O)[C@@]1(Sc2ccc(C)cc2)CC(=O)N(Cc2cc(C(F)(F)F)cc(C(F)(F)F)c2)[C@@H]1c1ccc(CO)cc1 | 0.0028 | 0.525 | -0.144 | -0.29 | 0.0762 | 1.22 | 0.875 | -0.42 (inactive) | -0.168 | 0.213 |
| O=c1cccc(-c2cccc(Cl)c2)o1 | -0.118 | -0.341 | -0.0937 | 0.299 | -0.0173 | -0.0364 | 0.409 | 2.02 (inactive) | 0.433 | -0.223 |
| CO[C@H]1O[C@H](CO)[C@@H](OC(=O)Nc2ccc(C(F)(F)F)cc2)[C@H](OC(=O)Nc2ccc3c(c2)OCO3)[C@H]1OC(=O)Nc1ccc2c(c1)OCO2 | 0.303 | 1.15 | 0.0557 | 0.794 | 1.41 | 1.6 | 1.3 | 6.45 (inactive) | 0.557 | 0.176 |
| C=C[C@@H](C)[C@H](OC(=O)Nc1ccc(SC)cc1)c1ccc(OCCO)cc1 | 0.342 | -0.272 | -0.215 | -0.542 | -0.713 | 1.8 | 1.22 | 6.28 (inactive) | -0.375 | -0.0538 |
| COc1ccc(NN2C(C(O)c3ccco3)C=CC3C(=O)N(C4CCCCC4)C(=O)C32)cc1 (stereo not given) | -0.0934 | 1.14 | -0.051 | 1.12 | 1.36 | 0.95 | 1.15 | 0.592 (inactive) | 1.51 | 0.0216 |
| O=C1C[C@@](C(=O)NCC(F)(F)F)(c2ccc([N+](=O)[O-])cc2)[C@@H](c2ccc(CO)cc2)N1C1CCCCC1 | 0.99 | 1.2 | 0.0216 | 0.606 | 0.303 | 1.24 | 1.37 | 0.265 (inactive) | 0.243 | 0.554 |
| CC=CC(O)C1C=CC2C(=O)N(C)C(=O)C2N1Nc1ccc([N+](=O)[O-])cc1[N+](=O)[O-] (stereo not given) | 0.028 | -0.183 | -0.185 | -0.0156 | -0.346 | 1.2 | 1.29 | 0.639 (inactive) | -0.441 | 0.312 |
| CCCCN1CC=CC23O[C@@H]4C=CCOC(=O)[C@@H]4[C@H]2C(=O)N(CCCO)[C@@H]3C1=O (stereo not given in full) | 0.594 | -0.0489 | -0.137 | -0.423 | -1.51 | 1.03 | 1.54 | 0.0518 (inactive) | -0.488 | -0.134 |
| COc1ccc([Si](C)(C)[C@H]2[C@H](CCn3cc(CCO)nn3)O[C@@]3(C(=O)N(Cc4ccc(N5C(=O)c6cccc7cccc5c67)cc4)c4ccccc43)[C@@H]2C)cc1 | -0.619 | 0.355 | -0.0583 | 0.53 | 0.611 | 1.16 | 1.1 | -4.65 (inactive) | 0.372 | 0.0695 |
| CN(C)CCCN1C(=O)[C@@]2(c3ccc([N+](=O)[O-])cc3)CC(=O)N(CC34CC5CC(CC(C5)C3)C4)[C@@H]2c2ccc(CO)cc21 | -0.106 | -0.429 | -0.0276 | 0.0318 | -0.346 | 0.742 | 0.72 | 0.0832 (inactive) | 0.0267 | 0.0024 |
| Cc1c(NC(=O)/C(C#N)=C/C=C/c2ccccc2[N+](=O)[O-])c(=O)n(-c2ccccc2)n1C | -0.0331 | 0.563 | 0.0415 | 0.0448 | 1.03 | 1.1 | 1.13 | -0.844 (inactive) | 0.334 | 0.0352 |
| C=C[C@@H](COC(C)=O)NS(=O)(=O)c1ccc(Br)cc1 | -0.35 | 0.242 | -0.0296 | 0.135 | 0.414 | 0.0227 | 0.564 | 1.39 (inactive) | 0.111 | -0.0672 |
| O=C1O[C@@H](c2ccccc2)[C@@H](c2ccccc2)N2[C@@H](c3ccccc3OCCO)[C@]3(C(=O)Nc4ccc(C#CC5=CCCCC5)cc43)[C@@H](C(=O)NC[C@H](O)c3ccccc3)[C@H]12 | -0.595 | 2.06 | 0.0296 | 0.648 | 0.948 | 1.42 | 1.01 | -0.279 (inactive) | 0.517 | -0.0391 |
| CC(C)(C)N1CC=CC23O[C@@H]4C=CCOC(=O)[C@@H]4[C@H]2C(=O)N(CCCO)[C@@H]3C1=O (stereo not given in full) | 0.698 | -0.182 | -0.199 | -0.838 | -1.54 | -0.475 | 1.08 | 0.619 (inactive) | -1 | -0.0994 |
| C=CC1c2cc(O)c(OC)cc2CCN1Cc1sc2ccccc2c1Cl (stereo not given) | 1.12 | 0.396 | -0.0316 | 0.436 | 1.2 | 1.9 | 1.23 | -0.732 (inactive) | 0.853 | -0.0237 |
| COCCCNC(=O)[C@]1(Cc2ccccc2CN=[N+]=[N-])N=C(c2ccc(OCCCO)cc2)O[C@@H]1c1ccccc1 | -0.254 | 1.19 | 0.0788 | 0.627 | 1.09 | 0.969 | 1.12 | -3.73 (inactive) | 1.03 | -0.0645 |
| COc1ccc([Si](C)(C)[C@@H]2[C@@H](CCn3cc([C@H](O)c4ccccc4)nn3)O[C@]3(C(=O)N(Cc4ccc(N5CCOC5=O)cc4)c4ccccc43)[C@H]2C)cc1 | -0.28 | 0.882 | -0.0658 | 0.512 | 0.62 | 0.61 | 0.825 | 0.216 (inactive) | 0.137 | 0.0854 |
| O=C1O[C@@H](c2ccccc2)[C@@H](c2ccccc2)N2[C@@H](c3ccc(O)cc3)[C@]3(C(=O)Nc4ccccc43)[C@@H](C(=O)Nc3nc4ccccc4s3)[C@H]12 | 0.0072 | 0.155 | -0.0206 | 0.43 | -0.434 | 1.28 | 1.15 | -2.37 (inactive) | 0.642 | 0.0373 |
| CC(C)(C)OC(=O)CC[C@@]1(C(=O)O)N=C(c2ccc(OCCCO)cc2)O[C@@H]1c1ccccc1 | 0.308 | -0.648 | -0.0459 | 0.13 | 0.347 | 1.96 | 1.53 | 0.853 (inactive) | 0.398 | 0.24 |
| CC(C)(C)OC(=O)CC[C@]1(C(=O)O)N=C(c2ccc(OCCCO)cc2)O[C@H]1c1ccccc1CN=[N+]=[N-] | -0.169 | -0.246 | 0.0911 | 0.113 | 0.261 | 1 | 1.45 | 2.04 (inactive) | 0.794 | -0.409 |
| C=C(CCCC)C(=O)CC[C@@H](OC(=O)c1cccnc1)c1ccccc1OCCO | 0.0165 | 0.77 | -0.0878 | 0.0032 | -0.872 | -0.413 | -0.0199 | -0.449 (inactive) | -0.604 | -0.0994 |
| COC(=O)[C@@]1(Cc2ccc(OC)cc2)[C@H]2c3cc(C(=O)N(C)C)n(Cc4nc5ccccc5[nH]4)c3C[C@H]2CN1C(=O)c1ccccc1 | 0.0732 | -0.401 | 0.212 | 0.874 | 1.76 | 1.82 | 1.23 | -1.62 (inactive) | 1.09 | 0.147 |
| CO[C@H]1O[C@H](CO)[C@@H](OC(=O)c2ccc(Br)cc2)[C@@H]2OC(=O)[C@@H](Cc3ccc4ccccc4c3)C/C=C/C[C@H](Cc3ccc4ccccc4c3)C(=O)O[C@@H]12 | -0.248 | -0.08 | 0.0289 | 0.622 | 0.714 | 1.74 | 1.2 | -1.14 (inactive) | 0.349 | 1.2 |
| C[n+]1ccc(CCCO)cc1 | 1.03 | 1.06 | -0.044 | 0.0582 | -1.21 | -0.161 | 1.45 | 1.12 (inactive) | -0.311 | 0.837 |
| [N-]=[N+]=NCc1ccccc1C[C@@]1(C(=O)NCCN2CCOCC2)N=C(c2ccc(OCCCO)cc2)O[C@@H]1c1ccccc1N=[N+]=[N-] | 0.646 | 1.99 | 0.075 | 0.879 | 0.777 | 0.684 | 1.16 | -1.89 (inactive) | 0.75 | -0.0296 |

Reference: PubChem BioAssay
